Assay outcomes from PubChem BioAssay.
In the library only some 11% were active in any assay of this set; here they are far more common.
AMA1 RON2 block – qHTS for Inhibitors of AMA1-RON; Towards Development of Antimalarial Drug Lead: Primary Screen | AlphaScreen AMA1-biotinylated RON2 peptide binding | Potency, µM (doses to about 58.2 µM), for inactives: top-dose activity change, negative = inhibition, hits mostly inhibitors | 360,000 tested, 0.2% active;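 note: 0% = vehicle wells and -100% = peptide control; nearly all actives have a fitted effect of over 45% in size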
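AMA1 (3D7) with his tag at 25 nM final met compounds first, then biotinylated RON2 peptide at 25 nM; detection used donor plus acceptor beads, 10 µg/mL apiece, read by AlphaScreen after 30 min at room temperature.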
Pf growth 96h – Primary qHTS for delayed death inhibitors of the malarial parasite plastid, 96 hour incubation; P. falciparum luciferase reporter growth, 96 h; 320,000 tested, 6.9% active; Potency, µM (doses to about 28.7 µM), for inactives: top-dose activity change, negative = inhibition, usual class: inhibitors
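Plates of compound plus infected erythrocytes (2% hematocrit, 0.05% parasitemia final) incubate 96 hours, 37 C, 5% CO2. Detection reagent added; reduced luminescence from the parasites' luciferase reporter flags inhibition.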
AmpC no deterg – qHTS Inhibitors of AmpC Beta-Lactamase (assay without detergent) | 330,000 tested, 0.52% active | Potency, µM (top dose mostly 57.1 µM), inactives show top-dose activity change, negative = inhibition, most hits filed as inhibitors | P00811 | AID 485341, 2010 | AmpC nitrocefin hydrolysis, absorbance 480 nm, 0.0001% Triton;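 note: plate controls were no compound for no effect and no enzyme for full effect; nearly all actives have a fitted effect of over 20% in size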
Target sequence (P00811 whole entry, looked up): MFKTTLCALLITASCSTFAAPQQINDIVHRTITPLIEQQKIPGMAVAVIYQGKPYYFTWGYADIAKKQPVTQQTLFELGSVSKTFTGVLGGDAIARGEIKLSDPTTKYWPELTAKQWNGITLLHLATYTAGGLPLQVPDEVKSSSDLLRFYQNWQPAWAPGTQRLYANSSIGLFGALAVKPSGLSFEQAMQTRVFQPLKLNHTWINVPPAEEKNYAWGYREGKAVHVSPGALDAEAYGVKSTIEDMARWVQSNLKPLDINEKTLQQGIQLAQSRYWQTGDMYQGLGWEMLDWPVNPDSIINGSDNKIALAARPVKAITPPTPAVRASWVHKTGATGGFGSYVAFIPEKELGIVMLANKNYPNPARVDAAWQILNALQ
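20 mM phosphate pH 7.0 + 0.01% (detergent screen) or 0.0001% Triton X-100; 5.3 nM AmpC reagent; cpd preinc 15 min RT; nitrocefin (800 uM stock) to start; A480 q20 s × 4 min; Activity was normalised to no-enzyme and no-compound control wells.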
Pf growth 48h – Primary qHTS for delayed death inhibitors of the malarial parasite plastid, 48 hour incubation | AID 504832, 2011 | P. falciparum luciferase growth in erythrocytes, 48 h | 310,000 tested, 5.9% active | Potency, µM (titrated, usually from 28.7 µM), for the others: at the highest dose activity change, negative = inhibition, hits mostly inhibitors
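A one-generation exposure of luciferase-tagged malaria parasites in RPMI 1640/Albumax erythrocyte culture, 37 C and 5% CO2. Inhibition is inferred from decreased luminescence after adding detection reagent.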
HCV inh – qHTS Assay for Inhibitors of Hepatitis C Virus (HCV); Huh7.5.1 HCVcc-Cre infection, luciferase reporter, 44 h; Potency, µM (doses to about 41.8 µM), for the others: top-dose activity change, negative = inhibition, actives largely listed as inhibitors; 340,000 tested, 3.4% active; AID 651820, 2012
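Cells seeded at 1,000/well and cultured 4 h, then compounds added followed by HCVcc-Cre virus (~0.5 moi). After 44 h further culture, luciferase substrate was added, plates held 15 min at room temperature, and luminescence read for 15 sec.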
AmpC detergent – qHTS Inhibitors of AmpC Beta-Lactamase (assay with detergent). AID 485294, 2010. AmpC hydrolysis of nitrocefin, absorbance 480 nm, 0.01% Triton. P00811. Potency, µM (doses to about 114 µM), for the others: top-dose activity change, negative = inhibition, usual class: inhibitors. 370,000 tested, 0.041% active;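 note: 0% = no-compound wells and -100% = no-enzyme wells; nearly all actives have a fitted effect of over 25% in size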
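20 mM phosphate pH 7.0 + 0.01% (detergent screen) or 0.0001% Triton X-100; 5.3 nM AmpC reagent; cpd preinc 15 min RT; nitrocefin (800 uM stock) to start; A480 q20 s × 4 min; Activity was normalised to no-enzyme and no-compound control wells.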
* hit, by the source's call; u = inconclusive; x = no result given; [ ] = dose if it differs, or a comment. Calls come from the whole dose curve; as a rule, active = well fitted curve in the direction sought with a large enough effect; inconclusive = small, poorly fitted or top-dose-only effect, or another doubt; inactive = no such curve, though single readings can be large; an effect the other way counts as inactive or inconclusive. Unless noted, % is set by controls: 0 for no effect and ±100 for the full control effect; potency is the fitted concentration of half-maximal effect.

SMILES	AMA1 RON2 block	Pf growth 96h	AmpC no deterg	Pf growth 48h	HCV inh	AmpC detergent
CC[N+]1=CN(c2ccccc2)C(C)=CC1(C)C	12%	4.1µM*	-20%	u	12%	u
O=C1CN(C(=O)c2ccc(S(=O)(=O)N3CCCCC3)cc2)C(c2ccc(F)cc2)c2cc(F)ccc2N1 (stereo not drawn)	x	x	x	x	x	2%
COc1ccc(C(CNC(=O)c2cccc(S(=O)(=O)Nc3ccc(F)cc3)c2)N2CCCCC2)cc1 (stereo not drawn)	-2%	x	x	x	5µM*	x
O=c1[nH]c2cc3c(cc2cc1CN(CCc1ccccc1)C(=S)NCCCN1CCOCC1)OCCO3	-5%	x	x	x	u	x
COC(=O)Nc1c(-c2ccccc2)nc2ccc(C)cn12	6%	4.7µM*	-18%	6%	-1%	u
CC(C)c1ccc(C2=C(O)c3ccccc3C(=O)C2=O)cc1	0%[2.32 µM]	164%	-26%	1.5µM*	4%	2%
Nc1ccc2ccc3cccc[n+]3c2c1	-6%	u	-7%	0.41µM*	7.1µM*	-14%
O=C(NCC1CCCO1)C1CCN(S(=O)(=O)c2cccc3cccnc23)CC1 (stereo not drawn)	12%	u	3.2µM*	5%	14%	-1%
CSc1nnc(NC(=O)c2nc(S(=O)(=O)Cc3ccccc3F)ncc2Cl)s1	58%	u	-22%	14%	u	-4%
COC(=O)C1=C(c2ccc(Cl)c(C(F)(F)F)c2)C[C@@H]2CC[C@H]1N2C(=O)NCCOc1ccc(OC)cc1	-7%	u	81%	u	u	-5%
O=C([O-])c1cc(-c2ccccc2)cc(-c2ccccc2)[n+]1Cc1ccccc1	x	0.52µM*	-21%	0.52µM*	-6%	0%
Cc1ccc(C)c(Cn2c3ccccc3c3cnn(CC(=O)NC4CCCCCC4)c(=O)c32)c1	x	x	x	x	x	21%
CCN(C(=O)CSc1nnc(CNc2cccc(OC)c2)n1C1CCCCC1)C1CCS(=O)(=O)C1 (stereo not drawn)	-15%	4.1µM*	218%	u	u	9%
COC(=O)CN(c1ccc(OC)cc1OC)S(=O)(=O)c1ccccc1[N+](=O)[O-]	3%	4%	-15%	0%	8%	-3%
Cn1c(=O)c(=O)n(C)c2cc(NC(=O)c3cccc(F)c3)c(Cl)cc21	x	x	x	x	x	7%
CN(c1nc2c(c(=O)n(C)c(=O)n2C)n1CC(=O)c1ccccc1)C1CCCCC1	-2%	10µM*	119%	u	9%	u
O=C(CCSc1nc(-c2ccco2)cc(C(F)(F)F)n1)N1CCCc2ccccc21	-3%	x	65%	15µM*	u	u
COc1cc(NS(=O)(=O)c2ccc(NC(=O)c3ccc(Cl)cc3Cl)cc2)nc(OC)n1	x	x	x	x	x	10%
CCc1nc(SCC(=O)N2CCCc3ccccc32)c2oc3ccccc3c2n1	-11%	u	-21%	u	11µM*	u
Cc1cccc(C(=O)Nc2ccc(S(=O)(=O)N3CCC(c4nc5ccccc5s4)CC3)cc2)c1	x	x	x	x	x	-2%
O=C(Nc1nnc(-c2ccc3c(c2)CCCC3)o1)c1ccccc1	135%	u	-28%	u	u	-11%
Cc1ccc(NS(=O)(=O)c2cc(C(=O)NCCSc3ccc(C)cc3)ccc2C)cc1	1%	12µM*	-35%	u	u	-4%
CC(C)(C)c1ccc(CN(Cc2ccco2)Cc2nnnn2C2CCCC2)cc1	4%	5.2µM*	22%	9.3µM*	u	0%
O=C(CN1C(=O)NC(Cc2c[nH]c3ccccc23)C1=O)Nc1cccc(S(=O)(=O)N2CCCC2)c1 (stereo not drawn)	-10%	-158%[5.75 µM]	3%[2.29 µM]	-10%	u	17%
COc1ccc(N2CCN(c3ccc(-c4nc(-c5ccccc5)no4)cc3[N+](=O)[O-])CC2)cc1	x	x	x	x	x	-2%
SMILES	AMA1 RON2 block	Pf growth 96h	AmpC no deterg	Pf growth 48h	HCV inh	AmpC detergent
COCCNC(=O)c1cc(-c2cccs2)on1	-2%	11%	6.3µM*	109%	u	u
CCNC(=S)NNC(=O)c1ccccn1	-39%	u	-16%	u	-9%	u
COc1ccc(Nc2nc(N)c([N+](=O)[O-])c(N3CCCC3)n2)cc1	-11%	13µM*	-49%	u	u	2%
CC(C)(C)c1ccc(C(=O)N2CCN(S(=O)(=O)c3ccc(Br)s3)CC2)cc1	-9%	10µM*	-17%	6.6µM*	u	17%
CC(=O)c1ccc(N2CCN(c3ccc(C(N)=O)cc3[N+](=O)[O-])CC2)cc1	-4%	-24%	-3%	-14%	-9%	-3%
COc1ccc(C(=O)NCC(c2cccs2)S(=O)(=O)c2ccc(F)c(C)c2)cc1 (stereo not drawn)	x	x	x	x	x	2%
CCc1nc(SCc2ccc(C(=O)OC)o2)c2c(=O)n(C)c(=O)n(C)c2n1	-1%	2.6µM*	-17%	8.3µM*	u	u
COc1ccc(C)cc1NC(=O)C1CCCN(S(=O)(=O)c2ccc3c(c2)oc(=O)n3C)C1 (stereo not drawn)	x	x	x	x	x	6%
CCc1cc(Cn2nc(-c3ccccc3)cc2C(=O)NCc2ccccc2OC)on1	11%	u	-5%	10µM*	u	u
CCCn1cc(S(=O)(=O)c2cccc(Cl)c2)c(=O)c2cc(F)c(N3CCN(CC)CC3)cc21	x	x	x	x	x	-7%
COc1cccc2cc(-c3cn4c(n3)sc3cc(F)ccc34)c(=O)oc12	x	x	x	x	x	9%
Cc1nc(N2CCN(c3ccccn3)CC2)c2c(C)c(C(=O)Nc3c(C)cc(Br)cc3C)sc2n1	10%	-23%	-9%	1.9µM*	u	-4%
CCc1cccc(Nc2cc(C)nc3nc(C)nn23)c1	15%	8.3µM*	-16%	5.2µM*	12%	u
Cc1cccc(N2CCN(C(=O)c3c(C)oc4nc(C)nc(N5CCCC5)c34)CC2C)c1 (stereo not drawn)	x	x	x	x	x	21%
